Reference: ChEMBL document CHEMBL1201862, “PubChem BioAssay data set” (2004)
Among all 400,000 compounds or so, about 2,100 (0.53%) were called active. Inconclusive results (about 14%) are left out. No rule for the calls is given here. The sample as a whole holds a higher share of actives than the screen did.

What follows are molecules tested against Ataxin-2 (Homo sapiens) (UniProt Q99700) (assay: qHTS for Inhibitors of ATXN expression.).
Chain of Ataxin-2 (Homo sapiens) (Q99700 whole entry): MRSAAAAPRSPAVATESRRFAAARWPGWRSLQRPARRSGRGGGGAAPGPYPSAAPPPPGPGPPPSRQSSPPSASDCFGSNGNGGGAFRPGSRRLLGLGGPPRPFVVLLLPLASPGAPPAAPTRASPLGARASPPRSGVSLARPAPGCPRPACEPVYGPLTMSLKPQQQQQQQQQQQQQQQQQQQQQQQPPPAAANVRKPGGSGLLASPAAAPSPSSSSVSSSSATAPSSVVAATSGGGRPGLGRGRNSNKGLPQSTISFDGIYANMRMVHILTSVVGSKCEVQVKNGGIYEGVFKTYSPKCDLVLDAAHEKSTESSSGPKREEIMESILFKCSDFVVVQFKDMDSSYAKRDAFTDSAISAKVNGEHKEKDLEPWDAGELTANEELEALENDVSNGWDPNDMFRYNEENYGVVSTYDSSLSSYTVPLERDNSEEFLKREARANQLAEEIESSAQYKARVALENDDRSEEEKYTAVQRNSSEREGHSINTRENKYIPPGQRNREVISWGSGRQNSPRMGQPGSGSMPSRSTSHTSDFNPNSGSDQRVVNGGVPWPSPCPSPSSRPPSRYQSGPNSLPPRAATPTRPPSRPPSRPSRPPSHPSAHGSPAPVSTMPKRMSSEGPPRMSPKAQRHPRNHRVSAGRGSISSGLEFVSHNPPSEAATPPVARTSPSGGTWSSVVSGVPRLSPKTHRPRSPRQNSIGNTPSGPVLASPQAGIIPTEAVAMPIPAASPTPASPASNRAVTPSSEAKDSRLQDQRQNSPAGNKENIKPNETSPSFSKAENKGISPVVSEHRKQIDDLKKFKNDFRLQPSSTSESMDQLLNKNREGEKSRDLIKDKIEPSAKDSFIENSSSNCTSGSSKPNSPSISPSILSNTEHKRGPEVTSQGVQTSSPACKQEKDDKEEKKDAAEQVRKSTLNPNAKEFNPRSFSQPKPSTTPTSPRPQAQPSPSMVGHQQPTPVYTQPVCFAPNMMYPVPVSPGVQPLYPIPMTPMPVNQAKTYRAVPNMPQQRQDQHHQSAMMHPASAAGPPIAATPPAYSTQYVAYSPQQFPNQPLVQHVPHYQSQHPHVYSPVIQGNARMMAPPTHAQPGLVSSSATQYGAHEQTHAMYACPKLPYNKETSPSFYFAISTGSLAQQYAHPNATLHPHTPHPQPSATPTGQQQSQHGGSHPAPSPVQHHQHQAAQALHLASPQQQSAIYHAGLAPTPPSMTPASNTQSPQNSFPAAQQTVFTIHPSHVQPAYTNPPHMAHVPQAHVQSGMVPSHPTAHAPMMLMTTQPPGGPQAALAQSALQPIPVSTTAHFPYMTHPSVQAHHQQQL
Assay type: functional
For `CC(=O)NS(=O)(=O)c1ccc(N2C(=O)CC(Sc3nccc(C)n3)C2=O)cc1` (stereo not given), the Potency was “inactive”. `COCCCn1c(=N)c(C(=O)NC2CCCC2)cc2c(=O)n3cccc(C)c3nc21` was tested, and the Potency was “inactive”. With `C/C(=N\NC(=O)COc1ccccc1-c1ccccc1)c1ccccn1` the Potency was 6.7 µM (active). In the case of `CC1CCN(CCN=C(S)Nc2ccc(Cl)cc2)CC1`, the Potency is reported as “inactive”. In the case of `FC(F)Oc1ccc(/C=N/NC(=S)Nc2cc(C(F)(F)F)ccc2Cl)cc1`, the Potency is reported as 39.8 µM (active). For `N#C/C(=C\c1ccc(N2CCOCC2)o1)C(=O)NCCc1ccccc1`, the Potency was “inactive”. In the case of `CCN(CC)c1ccc2cc(C(N)=O)c(=O)oc2c1`, the Potency is reported as “inactive”. `CN(C(=O)COC(=O)c1cc2ccccc2cc1O)c1ccccc1` was tested, and the Potency was “inactive”. `NC(=O)CC(NC(=O)Cc1ccc(Br)cc1)c1ccc(NC2CC3CCC2C3)c([N+](=O)[O-])c1` (stereo not given) was tested, and the Potency was 25.1 µM (active). For `COc1ccc(CNC(=O)C[S+]([O-])Cc2nc(-c3ccc(C)cc3)oc2C)cc1` (stereo not given), the Potency was “inactive”. For `COc1cccc(-c2ccc3c(N)c(C(=O)NCc4ccc(Cl)cc4)sc3n2)c1`, the Potency was “inactive”. With `O=C(COC(=O)c1cncc(Br)c1)NCc1cccs1` the Potency was “inactive”. With `O=c1c2ccccc2n(CC(O)CN2CCCCC2)c2ccccc12` (stereo not given) the Potency was “inactive”. `Cc1ccc(C2=CC(c3ccccc3)n3ncnc3N2)cc1` (stereo not given) was tested, and the Potency was “inactive”. `Cc1nn2c(NC(C)C)c3c(nc2c1-c1ccccc1)CCC3` was tested, and the Potency was “inactive”. With `CCN(CC)c1ccc2c(C)c(-c3ccc(N)cc3)c(=O)oc2c1` the Potency was “inactive”. `O=C(COC(=O)c1cc(O)nc2ccccc12)NCc1ccc(Cl)cc1` was tested, and the Potency was “inactive”. With `COc1ccccc1-c1c(C#N)c(N)nc2c1CCC2` the Potency was “inactive”. For `Cc1nc(N)c(Br)c(C)c1Br`, the Potency was “inactive”. In the case of `O=C(NCCO)c1ccc2nc(Cc3cccc(Cl)c3)oc2c1`, the Potency is reported as “inactive”. `COc1ccc(OC)c(C(=O)/C=C/c2cccnc2)c1` was tested, and the Potency was 39.8 µM (active). In the case of `O=C(C1CCN(S(=O)(=O)c2c(Cl)cccc2Cl)CC1)N1CCCCCCC1`, the Potency is reported as “inactive”. `CCCCCCn1c(=O)n2n(c1=O)[C@@H]1CN(S(=O)(=O)c3ccc(C)cc3)C[C@]1(O)[C@@H](OC(=O)NC1CCCC1)C2` was tested, and the Potency was 44.7 µM (active). For `O=c1c2ccccc2nc(/C=C/c2ccc(O)cc2)n1CCc1ccccc1`, the Potency was “inactive”. With `Cc1ccc(Nc2nc(NCC3CC3)nc3ccsc23)c(C)c1` the Potency was 20 µM (active). For `COC/C=C/C1=CC2=CC(=O)C(C)(OC(=O)c3cnc4ccccc4n3)C(=O)C2=CN1Cc1ccccc1` (stereo not given), the Potency was 12.6 µM (active). `Cc1ccc(C2C=C(c3ccccc3)Nc3nc(N4C(=O)CCC4=O)nn32)cc1` (stereo not given) was tested, and the Potency was “inactive”. With `Cc1ccc(OCCSc2nc3ccccc3n2CC(=O)N2CCCCC2)c(C)c1` the Potency was 35.5 µM (active). In the case of `Cc1ccc(-c2nc(N)sc2C)cc1`, the Potency is reported as “inactive”. `Cc1noc(C)c1COc1ccc(C(=O)OCC(=O)Nc2ccc(S(N)(=O)=O)cc2)cc1` was tested, and the Potency was “inactive”. For `Cc1cc(OC(C)C(=O)NC2CC(C)(C)NC(C)(C)C2)c2c(C)c(C)c(=O)oc2c1` (stereo not given), the Potency was “inactive”. For `O=C(NCC1CCCO1)c1nn2c(C(F)(F)F)cc(-c3cccs3)nc2c1Br` (stereo not given), the Potency was “inactive”. For `N#Cc1c(N)n(Cc2ccccc2)c(=O)c2cc([N+](=O)[O-])ccc12`, the Potency was “inactive”. `N#Cc1ccccc1Cn1cc(/C=C/[N+](=O)[O-])c2ccccc21` was tested, and the Potency was 29.9 µM (active). `CN(C)c1ccc(/C=N/NC(=O)c2ccc3[nH]cnc3c2)cc1` was tested, and the Potency was “inactive”. With `COC(=O)CC1C(=O)NCCN1C(=O)CSc1nc2ccccc2c(=O)n1CC(C)C` (stereo not given) the Potency was “inactive”. For `CCOC(=O)c1c(NC(=O)CCl)sc(CN(C)C)c1-c1ccccc1`, the Potency was 37.7 µM (active). For `COc1ccc(-c2nc3c4ccccc4ccn3c2Cc2ccccc2)cc1OC`, the Potency was 39.8 µM (active). For `O=[N+]([O-])c1ccc(Sc2cccc[n+]2[O-])c2nonc12`, the Potency was 6.7 µM (active). For `CCOC(=O)c1s/c(=N\C(=O)/C=C/c2cccs2)n(C)c1C`, the Potency was “inactive”. With `O=C1c2cccc3c(O)ccc(c23)C(=O)N1c1ccc(Cl)cc1` the Potency was “inactive”. With `Cc1c(C(=O)NCc2ccc3c(c2)cc(C)n3C)cccc1[N+](=O)[O-]` the Potency was “inactive”. `CCOC(=O)c1sc2c(c1C)C(c1cccs1)C1=C(O)CCCC1=N2` (stereo not given) was tested, and the Potency was “inactive”. For `CN(Cc1ccccc1OCCO)CC1CCCN(CCc2ccc(Cl)cc2)C1` (stereo not given), the Potency was “inactive”. `O=S(=O)(c1cc(Cl)ccc1Cl)N1CCN(c2ccccn2)CC1` was tested, and the Potency was “inactive”. With `CCN(CC)c1nc(-c2ccccc2)ncc1S(=O)(=O)c1ccc(C)cc1` the Potency was “inactive”. For `CC(C)C[C@H](N)c1nnc(S(=O)(=O)Cc2ccc(F)cc2)o1`, the Potency was 31.6 µM (active). In the case of `CCC1=Nc2cc(C(=O)N3CCC(C)CC3)ccc2Sc2ccc(C)cc21`, the Potency is reported as 28.2 µM (active). With `Fc1ccc(NC(=S)N2CCSC2c2cccs2)cc1` (stereo not given) the Potency was “inactive”. For `Cc1ccc(C(=O)c2no[n+]([O-])c2C(=O)c2ccc(C)cc2)cc1`, the Potency was 31.6 µM (active).
